# In all, about 2,100 compounds went through this assay and about 260 (12%) were called active. About 58% were inconclusive and are not listed. The list shows a part of the results. A number with no mark means an inactive call. The call rests on the fitted dose curve; in most records, active means well fitted cell-killing curve with a large enough effect; inconclusive means small, poorly fitted or top-dose-only effect, or effect the other way; inactive means flat fitted curve, though single readings scatter.
# Experiment: Viability Counterscreen for Confirmatory qHTS for Inhibitors of ATXN expression; further: nearly all actives have a fitted effect of over 50% in size
# Conditions: HEK-293 ATXN2-luc cells viability, CellTiter-Fluor, 24 h; activity change, negative = cytotoxicity: at the top concentration
# Procedure, shortened: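 Cells with an ATXN2-luciferase reporter were dosed in a dilution series for 24 h at 37 degrees C. Viability was read first with Gly-Phe-AFC at 25 uM final (fluorescence, ex 405/em 540), then SteadyGlo luminescence. Medium-only wells defined 100% inhibition.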
# Potency means the concentration at half of the fitted maximal effect.
Structure (SMILES),"activity change, negative = cytotoxicity",Potency
COc1ccc(C2CC(c3cccc(Cl)c3)=NN2c2ccc(S(N)(=O)=O)cc2)cc1 (stereo not given),3.61% [at 57.5 µM],
COc1ccc(N(C)S(=O)(=O)c2ccc(Cl)c(C(=O)NCCc3ccc(Cl)cc3)c2)cc1,-28.2% [at 57.5 µM],
CNc1ccccc1C(=O)OC(C)C(=O)Nc1ccc(Cl)cn1 (stereo not given),5.42%,
COc1ccc(/C=C2\CN(Cc3ccccc3)C/C(=C\c3ccc(OC)c(O)c3)C2=O)cc1O,,12.6 µM (active)
O=C(CCN1C(=O)C2CC=CCC2C1=O)Nc1nc(-c2ccc(F)c(F)c2)cs1 (stereo not given),-16.4% [at 57.5 µM],
O=C(CSc1ccc2ccccc2c1)Nc1nc2ccccc2[nH]1,3.26%,
COC(=O)c1c(C)oc2ccc(N(C(=O)c3ccncc3)S(=O)(=O)c3ccc(C)cc3C)cc12,-23.2%,
Cc1cccn2c(Nc3ccccc3)c(-c3ccccn3)nc12,-19% [at 57.5 µM],
CC(C)CC(NC(=O)c1ccc(Cl)cc1)C(=O)OCC(=O)c1ccc2c(c1)NC(=O)CO2 (stereo not given),,28.2 µM (active)
OC(c1ccccc1)(c1nc(-c2cc3ccccc3o2)cs1)C(F)(F)F (stereo not given),-13% [at 57.5 µM],
O=C(C1CCC(CNS(=O)(=O)c2cccs2)CC1)N1CCN(c2ccc(F)cc2)CC1 (stereo not given),-23%,
O=C(CN1CCCc2ccccc21)N/N=C/c1ccccc1O,-21.2%,
Cc1cccc(/C=N/NC(=O)c2cccc(Cl)c2)n1,-18.5%,
CC1CCCCC1NC(=O)/C(C#N)=C/C=C/c1ccccc1[N+](=O)[O-] (stereo not given),,2.82 µM (active)
CCC(=O)OCCNc1cc(Sc2nc3ccccc3[nH]2)c2nonc2c1[N+](=O)[O-],,3.16 µM (active)
Cc1nonc1C(=O)N/N=C/c1ccc(O)cc1O,-19%,
COC(=O)Cc1[nH]n(-c2nc3ccccc3s2)c(=O)c1C(C)=Nc1ccc(C)cc1,-25% [at 57.5 µM],
CC1CCCN(S(=O)(=O)c2ccc(C(=O)Nc3nnc(-c4ccccc4Cl)o3)cc2)C1 (stereo not given),-17.5%,
Clc1c(Cl)c(Cl)c2n[nH]nc2c1Cl,-17.4% [at 57.5 µM],
CCN(CC)S(=O)(=O)c1ccc(N/N=C/c2cc(OC)ccc2O)nc1,-10.2%,
Cn1c(S(=O)(=O)c2ccc([N+](=O)[O-])cc2)nc(Br)c1Br,-5.53%,
Cn1nnnc1Sc1ncnc2scc(-c3cccc(S(C)(=O)=O)c3)c12,,22.4 µM (active)
NC(Cc1ccc(Cl)cc1)c1csc(Nc2nccc(C(F)(F)F)n2)n1 (stereo not given),,28.2 µM (active)
Cn1cc(/C=C/c2cc[n+](C)cc2)c2cc(F)ccc21,-9.68% [at 57.5 µM],
NC(Cc1ccccc1)c1csc(Nc2nccc(C(F)(F)F)n2)n1 (stereo not given),,14.1 µM (active)

Structure (SMILES),"activity change, negative = cytotoxicity",Potency
O=C(NC(c1ccc(Cl)cc1)c1cc(Cl)c2cccnc2c1O)c1cccnc1 (stereo not given),,12.6 µM (active)
O=C(c1ccco1)N1CCN(c2ncnc3scc(-c4cccs4)c23)CC1,-14.1%,
COc1ccccc1Cc1c(-c2ccco2)nc2c(C)cc(Br)cn12,,10 µM (active)
CC(=O)c1cccc(NC(=O)c2cccc3c(-c4cccc(C(N)=O)c4)coc23)c1,,20 µM (active)
CS(=O)(=O)N(CC(O)CON=C1c2ccccc2-c2ccccc21)c1ccc(F)cc1 (stereo not given),-13.4%,
O=C(C(Br)=Cc1ccccc1)c1ccccc1,,7.94 µM (active)
C[C@@H]1CC=C[C@@H]2[C@H]1C(=O)N(Cc1ccccc1)[C@H]2c1ccccc1Br,-29.3% [at 57.5 µM],
CN(CC(=O)Nc1cccc(F)c1)CC(=O)Nc1cccc2ccccc12,-16.6% [at 57.5 µM],
C/C(=N\NC(=O)c1ccc(CN2CCc3ccccc3C2)cc1)c1ccccc1O,-15.3%,
CCc1c(C)nc2ncnn2c1N1CCC(C(=O)Nc2ccc(C)cc2)CC1,-16.8% [at 57.5 µM],
Cc1ccc2nc3cc([N+](=O)[O-])cc([N+](=O)[O-])c3cc2c1,,17.8 µM (active)
CC(=O)c1sc(NC(=O)c2cc(-c3ccccc3)nn2-c2ccccc2)nc1C,-12%,
Cc1ccc(/C=C2\SC(=S)N(CCCC(=O)Nc3cccnc3)C2=O)cc1,,31.6 µM (active)
COc1ccc2c(c1)CC(N1CCN(C)CC1)c1cc(OC)ccc1S2 (stereo not given),,28.2 µM (active)
N#C/C(=C\c1ccc([N+](=O)[O-])o1)c1nc2ccccc2[nH]1,,7.94 µM (active)
Cc1cc(C)c(C)c(OC(=O)c2sc(Cl)nc2C)c1,,28.2 µM (active)
O=C(NC(c1ccccc1)c1ccc2ccccc2n1)C1CCN(CCOc2ccc(Cl)cc2Cl)CC1 (stereo not given),,25.1 µM (active)
Cc1cc(C)c(C(O)c2ncc(-c3cccc4ccccc34)[nH]2)c(C)c1 (stereo not given),-7.41%,
COc1cc(/C=C(/C#N)C(=O)NCCc2c[nH]c3ccccc23)ccc1OCc1ccccc1F,,25.1 µM (active)
CC(C)=CCc1ccc(O)c(=O)cc1C(C)C,-21.2%,
Cc1cc(Br)ccc1NC(=O)c1cnc(N2CCN(c3ccccn3)CC2)c2ccccc12,-16.2%,
O=C(CSc1nc2ncc(Br)cc2[nH]1)Nc1ccccc1-c1ccccc1,-20.4% [at 57.5 µM],
CCn1ccnc1CN1CCCC(C(=O)c2ccc3cc(OC)ccc3c2)C1 (stereo not given),-9.79%,
Cn1c(=O)c2c(nc(SCCN3CCOCC3)n2Cc2cccc3ccccc23)n(C)c1=O,-9.68%,
O=C(N/N=C/c1cc(Br)ccc1O)c1ccncc1,-3.23%,

Structure (SMILES),"activity change, negative = cytotoxicity",Potency
Cc1ccc(NC(=O)COc2ccc(/C=C3/SC(=Nc4ccccc4)N(Cc4cccnc4)C3=O)cc2)cc1,,20 µM (active)
COc1ccc(-c2csc(NC(=O)c3ccccc3NS(=O)(=O)c3ccc(F)c(F)c3)n2)cc1,,5.62 µM (active)
COc1cc(C=CC(=O)c2cc(OC)c(OC)c(OC)c2)cc(OC)c1OC,,17.8 µM (active)
Cc1ccc2nc(NC(=O)CSCC(=O)OCC(=O)c3ccc(Br)cc3)sc2c1,-7.59% [at 57.5 µM],
Cc1cc(=O)oc2c1c(C)nn2-c1cccc(Cl)c1,-2.37%,
CSc1ncnc2c1ncn2CC(=O)C1CCC2C3CCC4=CC(=O)CCC4(C)C3CCC12C (stereo not given),,17.8 µM (active)
CC(C(=O)c1ccc(-c2ccccc2)cc1)[n+]1cccc(NC(=O)c2ccccc2)c1 (stereo not given),-5.41%,
O=c1ccc2ccccc2c2ccccc12,,17.8 µM (active)
OCCNc1c2ccccc2nc2c(F)c(F)c(F)c(F)c12,19.5% [at 57.5 µM],
C/C(=N\Nc1cc(N2CCOCC2)nc(C)n1)c1cccc([N+](=O)[O-])c1,-4.32%,
O=[N+]([O-])c1ccc(O)c(/C=N\N=C2c3ccccc3-c3ccccc32)c1,,12.6 µM (active)
COc1ccc(/C(N)=N/OC(=O)N2CCOCC2)cc1,-25.5%,
COc1cccc(-c2nc(N3CCN(C)CC3)c3ccccc3n2)c1O,-15.2%,
Cc1ccc(NC(=O)C2CCN(S(=O)(=O)c3ccc(N4CCCC4=O)cc3)CC2)cc1Cl,-8.48%,
O=C(Nc1ccc(Br)cc1)c1cccc(OC(=S)N2CCOCC2)c1,-8.47%,
CC(C)[C@@H]1CC[C@@H](C)C[C@H]1OC(=O)C[n+]1cc(-c2ccc(Cl)cc2)n2c1CCCCC2,,22.4 µM (active)
COc1cccc(C2CC(c3c(-c4ccccc4)c4cc(Cl)ccc4[nH]c3=O)=NN2S(C)(=O)=O)c1OC (stereo not given),-18.9%,
Cc1ccc(C(=O)NC(C)CCc2ccccc2)cc1S(=O)(=O)N1CCOCC1 (stereo not given),-26% [at 57.5 µM],
O=C(N/N=C\c1ccc([N+](=O)[O-])s1)c1cncc(Br)c1,,11.2 µM (active)
Cc1cc(C(=O)N/N=C/c2cc(Br)ccc2OC(=O)c2ccccc2)n[nH]1,-18.4%,
CC1(S(=O)(=O)O)CC(=O)c2ccccc2C1=O (stereo not given),3.58% [at 57.5 µM],
CCOC(=O)C(NS(=O)(=O)c1ccc(C)cc1)(C(F)(F)F)P(=O)(OCC(C)C)OCC(C)C (stereo not given),-12.5%,
CCn1c2ccccc2c2cc(NC(=O)COC(=O)c3cc(S(=O)(=O)N4CCCCC4)ccc3Cl)ccc21,1.01%,
COc1cc2c(C(=O)N3CCOCC3)c(CSc3ccccc3)n(C)c2cc1Br,-20.7% [at 57.5 µM],
O=C(N/N=C/c1cc([N+](=O)[O-])ccc1O)c1ccc(COc2ccc3c(c2)CCC3)o1,,11.2 µM (active)

Structure (SMILES),"activity change, negative = cytotoxicity",Potency
CCc1nc2ccccc2c(C(=O)OCC(=O)Nc2ccc(NC(C)=O)cc2)c1C,-22.7%,
O=C(CCC(=O)Nc1ccc(Br)cc1)N/N=C/c1ccccc1O,-18.6%,
Fc1ccc2[nH]c3c(N4CCSCC4)ncnc3c2c1,,25.1 µM (active)
CCOC(=O)c1c(NC(=O)COC(=O)c2ccccc2NC)sc(C(=O)N(C)C)c1C,-22.4%,
CCOC(=O)c1c(NC(=O)COC(=O)CNC(=O)c2ccco2)sc(C)c1C,-7.39%,
CCOc1ccc(CCNC(=O)c2ccc(OCc3c(C)noc3C)cc2)cc1OCC,-11.7%,
Cc1sc2nc(CN3CCCC3)nc(N3CCC(C(N)=O)CC3)c2c1C,-12.6% [at 57.5 µM],
O=C(NCCc1csc(-c2ccc(Cl)cc2)n1)c1ccco1,-29% [at 57.5 µM],
COc1cccc(/C=N/Nc2nc3ccccc3n3cnnc23)c1O,-9.86%,
CCOC(=O)Nc1ccc(N2CCOCC2)c(S(=O)(=O)Nc2ccc(Cl)cc2)c1,-10.2%,
Cn1c2c(c(=O)n(C)c1=O)C(C(F)(F)F)(C(F)(F)F)N=C(CCC1CCCCC1)N2,,20 µM (active)
COCc1cc(CN2CCCC2)c(O)c2ncccc12,-19.9%,
CCN(CC)CCn1nc2c3c(cccc3c1=O)-c1ccccc1-2,,14.1 µM (active)
O=C(N/N=C\c1c(O)ccc2ccccc12)c1ccc(Cn2cccn2)o1,9.42%,
CCCOc1ccccc1C1NC(=O)NC(C)=C1C(=O)OCc1ccccc1 (stereo not given),-14%,
CCCCC(=O)OCC(=O)C1(O)Cc2c(O)c3c(c(O)c2C(OC2CC(NC(=O)C(F)(F)F)C(O)C(C)O2)C1)C(=O)c1c(OC)cccc1C3=O (stereo not given),,15.8 µM (active)
COc1cc(/C=C2\SC(=O)N(CC(=O)Nc3ccccc3F)C2=O)cc(Cl)c1O,6.65%,
CN1CCN(c2cc(-c3cc(O)c4ncccc4c3)ccn2)CC1,,31.6 µM (active)
CNc1ccc(Br)cc(C(=O)/C=C/c2ccc3c(c2)OCO3)c1=O,-17.3%,
Cc1cc2c(c(/C=C/C(=O)c3ccccc3)c1)OC1(C=C2)Oc2ccccc2C(=O)N1C (stereo not given),,25.1 µM (active)
Cc1ccc(S(=O)(=O)N2CCc3ccccc3CC2)cc1,2%,
Cn1nc(C(=O)N2CCN(c3ccc(Cl)cc3)CC2)c2c1-c1ccccc1S(=O)(=O)C2,-12.1%,
O=C(N/N=C(\Cc1ncc[nH]1)c1ccccc1)c1cccnc1,-2.93%,
O=C(CNC(=O)c1ccccc1Br)N/N=C/c1cc(Br)ccc1O,-2.53%,
O=C(NC(c1ccccc1)c1c(O)ccc2ccccc12)c1ccccc1Cl (stereo not given),-20.7%,
